IL1B secr inh – inhibitors of inflammasome signaling (IL-1 beta secretion). THP-1 LPS/ATP IL-1B secretion, AlphaLISA, 16 h; hits give low values. activity change, % at 57.5 µM. 4.7% of 360,000 active; in the data active means activity change below about -50%; inconclusive means mostly about -30% to -49%
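THP-1 cells pretreated 1 hr with compounds (up to 57.5 uM final), then stimulated with LPS (250 ng/mL final) plus ATP (1.25 mM final); secreted IL-1B measured by AlphaLISA after 16 hr, decreased signal indicating inhibition.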
DT40 TDP1 no CPT – qHTS for Inhibitors of human tyrosyl-DNA phosphodiesterase 1 (TDP1): qHTS in cells in absence of CPT; 15% of 420,000 active; Potency, µM (doses to about 46.2 µM), actives largely listed as inhibitors; DT40 Tdp1-/- hTDP1 cells, no CPT, ATP luminescence, 48 h; AID 686978, 2013; further: nearly all actives have a fitted effect of over 55% in size
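Camptothecin absent (DMSO only). Human TDP1-complemented DT40 knockout cells, 400 cells/well, 37 °C for minimum 48 hr; ATP measured via CellTiter-Glo, 30 min dark incubation, luminescence.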
ELG1 repair inh – blocks ELG1-dependent DNA repair in HEK293T cells; HEK293T ELG1-luciferase reporter, luminescence, 16 h; DNA damage induced by 5-fluorouridine; Potency, µM (titrated, usually from 46.1 µM), actives largely listed as inhibitors; 2.3% of 330,000 active; further: nearly all actives have a fitted effect of over 55% in size
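Reporter activity after DNA damage by 5-fluorouridine is monitored. Compound-treated cells incubate 16 hr at 37 °C, then ONE-Glo is added for 30 min before luminescence reading.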
HT1080 IDH1KD tx – kills HT-1080 cells with IDH1 knockdown | HT-1080 IDH1 knockdown viability, ATP luminescence, 48 h | Potency, µM (series often up to 46.1 µM), usual class: cytotoxic | 2% of 360,000 active | AID 686971
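Luminescent ATP read-out (CellTiter-Glo, 10 min at room temperature) after 48 h compound exposure at 37 °C gave viability of IDH1-knockdown HT-1080 cells. Activity was normalised to DMSO and cell-free wells, then fitted as concentration-response curves.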
HT1080-NT tox – kills 2HG-producing HT-1080-NT fibrosarcoma cells; HT-1080-NT fibrosarcoma viability, CellTiter-Glo ATP luminescence, 48 h; 1.6% of 360,000 active; Potency, µM (highest dose often 46.1 µM), actives largely listed as cytotoxic; AID 686970;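 further: NT is the 2HG producing partner of a matched IDH1 knockdown line; nearly all actives have a fitted effect of over 55% in size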
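HT-1080-NT; 750 cells/well; 5% FBS RPMI; 48 h compound, 37 degrees C; CellTiter-Glo luminescence; curve fitting and curve-class assignment.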
TDP1 cell CPT – DT40-hTDP1 cell growth loss with CPT; chicken DT40 Tdp1-/-;hTDP1 cells + 20 nM CPT, ATP luminescence, 48 h; Potency, µM (top dose mostly 46.2 µM), hits mostly inhibitors; 12% of 420,000 active; further: nearly all actives have a fitted effect of over 55% in size
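Cell growth measured by CellTiter-Glo luminescence after a minimum 48 h, 37 C compound exposure with 20 nM CPT in Tdp1-knockout DT40 cells stably expressing hTDP1, seeded 400/well; qHTS titration format.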
A number is an active result; 0 = inactive; ? = inconclusive; - = no result shown. Compounds with a hit are over-represented: about 19% of the library has one in this group of screens. Unless noted, the call rests on the fitted dose curve; in most records, active means well fitted curve in the direction sought with a large enough effect; inconclusive means small, poorly fitted or top-dose-only effect, or another doubt; inactive means no such curve, though single readings can be large; an effect the other way counts as inactive or inconclusive.

SMILES	IL1B secr inh	DT40 TDP1 no CPT	ELG1 repair inh	HT1080 IDH1KD tx	HT1080-NT tox	TDP1 cell CPT
CN(/C=C/C(=C\C=[N+](C)c1ccccc1)OCCCS(=O)(=O)[O-])c1ccccc1	0	0	0	0	0	0
COc1ccc(CN2C(=O)C(CC(=O)NC3CCCC3)CC(C(=O)N(C(C)C)C(C)C)=C2C)cc1 (stereo not drawn)	0	?	-	0	0	?
Cc1ccc(C(=O)N/C(=C\c2ccc(-c3ccccc3[N+](=O)[O-])o2)C(=O)NCCCN(C)C)cc1	0	5.8µM	0	0	0	5.2µM
CCOC(=O)C1=C(C2=CCCCC2)c2ccc(OC)cc2N(S(=O)(=O)C(F)(F)F)C1C(=O)OCC (stereo not drawn)	?	2.3µM	0	0	0	5.8µM
COc1ccccc1C(=O)NCC(c1ccco1)N1CCc2ccccc21 (stereo not drawn)	0	23µM	0	0	0	15µM
CC1CCCC(N2CCN(S(=O)(=O)c3ccccc3)CC2)C1 (stereo not drawn)	0	?	0	0	0	0
O=C1c2cccc3c([N+](=O)[O-])ccc(c23)C(=O)N1c1ccc(Cl)cn1	-92	3.7µM	?	1.6µM	4.5µM	3.3µM
COc1ccc(NC(=O)c2c(C)noc2-c2snnc2C)cc1	0	21µM	?	?	?	?
COc1ccc(CNc2ccc3c(c2)ncn3-c2ccccc2OC)cc1	-91	?	?	0	0	?
CCCc1ccc(S(=O)(=O)N2CCC(c3nnc(-c4cccc(C)c4)o3)CC2)cc1	-	4.6µM	-	-	-	5.2µM
O=C(CSCc1ccc(F)cc1)N1CCc2c([nH]c3ccccc23)C1c1ccc(F)cc1 (stereo not drawn)	-	18µM	-	-	-	18µM
Cc1ccc(CNS(=O)(=O)c2ccc3c(c2)C(C)(C)C(=O)N3C)cc1	0	0	0	0	0	0
CCN(CC)S(=O)(=O)c1ccc(N2CCCC2)c(NC(=O)Cc2cc(OC)c(OC)c(OC)c2)c1	0	0	0	0	0	0
CCOC(=O)c1cn(-c2c(Cl)cccc2Cl)c2cc(Cl)c([N+](=O)[O-])cc2c1=O	-54.4	16.4µM	?	?	?	?
C#CCn1c(=NC(=O)CSCC(=O)N2CCOCC2)sc2ccccc21	0	?	0	0	0	0
O=C(CSc1ncnc2sc(-c3ccccc3)cc12)NC1CCS(=O)(=O)C1 (stereo not drawn)	-66	15µM	0	0	0	0
COc1ccc(N=CC2=C(O)c3ccccc3C2=O)c(OC)c1	0	18µM	?	0	?	?
Cc1oc2cc3oc(=O)c(CCC(=O)NCCCN4CCOCC4)c(C)c3cc2c1C	?	?	?	0	0	23.1µM
O=C(CCNc1ccc(F)cc1)c1cccc([N+](=O)[O-])c1	0	23.1µM	0	?	?	16.4µM
COc1ccc(C(=O)N2CCN(c3ccccc3)CC2)cc1S(=O)(=O)N1CCOCC1	0	0	0	0	0	0
CCc1ccc2c(c1)NC(c1cccnc1)=NC(c1ccc(C(C)(C)C)cc1)=N2	-	?	-	-	-	18µM
Cc1ccc(N2C(=O)N(CC(=O)NCc3ccccc3Cl)C(=O)C2C)cc1 (stereo not drawn)	0	?	0	0	0	0
COc1cccc(C(=O)Oc2ccc(/C=N/Nc3ccc(C(=O)O)cc3)cc2OC)c1	0	29µM	?	0	0	?
O=c1c2ccccc2oc2cc(Br)ccc12	0	0	-	0	0	0
O=C(NCc1ccc(Cl)cc1)c1ccc2c(Cl)c3c(nc2c1)CCCC3	-	?	-	-	-	16.4µM
SMILES	IL1B secr inh	DT40 TDP1 no CPT	ELG1 repair inh	HT1080 IDH1KD tx	HT1080-NT tox	TDP1 cell CPT
CC(=O)Nc1ccc(NC(=O)C2(C)Cc3c(-c4ccccc4)ccnc3O2)cc1 (stereo not drawn)	0	0	-	0	?	?
OC(CN1C2=NCCCN2c2ccccc21)c1ccc(Cl)cc1 (stereo not drawn)	0	18µM	0	?	?	?
COC(=O)C1(NC(=O)CNC(=O)OCc2ccccc2)CCCC1	0	0	-	0	0	0
Cc1nc([N+](=O)[O-])c(Br)n1CC(=O)c1cccc([N+](=O)[O-])c1	-98	16µM	0	?	0	15µM
Cc1ccccc1CCN(C(=O)c1csnn1)C(C(=O)NC1CCCC1)c1ccco1 (stereo not drawn)	0	?	0	0	0	23µM
Cc1c(C)n(C)c2ccc(C(=O)NCCc3ccc(Cl)cc3)cc12	-	?	-	-	-	18.4µM
Cc1ccc(C2=Nc3ccccc3N(CC(=O)NCc3ccccc3Cl)C(=O)C2)cc1C	-	21µM	-	-	-	?
CCCCCCN1C[C@@H](O)[C@H](n2cc(COC(=O)c3ccccc3)nn2)C[C@@H]1c1ccc(OC)cc1	0	?	-	0	0	?
Cn1cnc([N+](=O)[O-])c1Sc1ncn[nH]1	0	16µM	0	0	0	18µM
Cc1ccc(-n2c(SCC(=O)Nc3ccc(N4CCOCC4)cc3)nc3ccccc3c2=O)cc1	0	?	?	0	0	0
COC(=O)C[C@@H]1C[C@H]2c3cc(NC(=O)CC4CC4)ccc3O[C@H]2[C@@H](CO)O1	0	0	-	0	0	0
CC(=O)Nc1ccc(C(C#N)=Cc2ccc(N(C)CCC#N)cc2)cc1	0	14.6µM	-	0	0	?
O=C(Nc1ccccc1)Nc1cccc(-c2nnco2)c1	0	?	0	0	0	0
CCOC(=O)N1CCN(C(=O)c2ccccc2NC(=O)COc2ccccc2)CC1	0	16µM	?	0	0	?
CC(=O)c1ccc(N2CCN(C(=S)Nc3ccccc3)CC2)cc1	0	21µM	0	0	0	?
COc1cccc(S(=O)(=O)N(C)C[C@H]2Oc3cc(Br)ccc3S(=O)(=O)N([C@@H](C)CO)C[C@H]2C)c1	0	14.6µM	-	0	0	20.6µM
COc1ccc(OCCNC(=O)c2ccccc2OCC(=O)N2CCCCC2)cc1	0	18µM	23µM	0	0	21µM
O=C(Nc1nnc([C@@H]2C[C@H](O)[C@@H](CO)O2)s1)Nc1ccc(F)cc1F	0	0	-	?	0	0
c1ccc(-c2cc(-c3nc(-c4ccccn4)no3)c3ccccc3n2)cc1	0	8.2µM	-	0	0	9.2µM
Cc1ccccc1CN1CCc2nnc(C(C)NC(=O)c3cc(F)ccc3F)n2CC1 (stereo not drawn)	-	0	-	-	-	0
CCOC(=O)Cn1c(=O)c2c(nc(N3CCCCC3)n2Cc2ccccc2)n(C)c1=O	0	15µM	?	0	0	21µM
CC(C)C[C@@H](CN1CCC[C@H]1CN1C(=O)C(=O)NC[C@@H]1Cc1ccc(O)cc1)N1C[C@H](Cc2ccccc2)N(CC2CCCCCC2)C(=O)C1=O	-91	?	-	?	?	?
